Among all 400,000 compounds or so, about 2,100 (0.53%) were called active. Roughly 14% stayed inconclusive and do not appear here. No rule for the calls is given here. The entries come from a sample that favours actives as a whole.
The molecules below were run against Ataxin-2 (Homo sapiens) (UniProt Q99700) (assay: qHTS for Inhibitors of ATXN expression.).
Sequence of Ataxin-2 (Homo sapiens) (Q99700 whole entry): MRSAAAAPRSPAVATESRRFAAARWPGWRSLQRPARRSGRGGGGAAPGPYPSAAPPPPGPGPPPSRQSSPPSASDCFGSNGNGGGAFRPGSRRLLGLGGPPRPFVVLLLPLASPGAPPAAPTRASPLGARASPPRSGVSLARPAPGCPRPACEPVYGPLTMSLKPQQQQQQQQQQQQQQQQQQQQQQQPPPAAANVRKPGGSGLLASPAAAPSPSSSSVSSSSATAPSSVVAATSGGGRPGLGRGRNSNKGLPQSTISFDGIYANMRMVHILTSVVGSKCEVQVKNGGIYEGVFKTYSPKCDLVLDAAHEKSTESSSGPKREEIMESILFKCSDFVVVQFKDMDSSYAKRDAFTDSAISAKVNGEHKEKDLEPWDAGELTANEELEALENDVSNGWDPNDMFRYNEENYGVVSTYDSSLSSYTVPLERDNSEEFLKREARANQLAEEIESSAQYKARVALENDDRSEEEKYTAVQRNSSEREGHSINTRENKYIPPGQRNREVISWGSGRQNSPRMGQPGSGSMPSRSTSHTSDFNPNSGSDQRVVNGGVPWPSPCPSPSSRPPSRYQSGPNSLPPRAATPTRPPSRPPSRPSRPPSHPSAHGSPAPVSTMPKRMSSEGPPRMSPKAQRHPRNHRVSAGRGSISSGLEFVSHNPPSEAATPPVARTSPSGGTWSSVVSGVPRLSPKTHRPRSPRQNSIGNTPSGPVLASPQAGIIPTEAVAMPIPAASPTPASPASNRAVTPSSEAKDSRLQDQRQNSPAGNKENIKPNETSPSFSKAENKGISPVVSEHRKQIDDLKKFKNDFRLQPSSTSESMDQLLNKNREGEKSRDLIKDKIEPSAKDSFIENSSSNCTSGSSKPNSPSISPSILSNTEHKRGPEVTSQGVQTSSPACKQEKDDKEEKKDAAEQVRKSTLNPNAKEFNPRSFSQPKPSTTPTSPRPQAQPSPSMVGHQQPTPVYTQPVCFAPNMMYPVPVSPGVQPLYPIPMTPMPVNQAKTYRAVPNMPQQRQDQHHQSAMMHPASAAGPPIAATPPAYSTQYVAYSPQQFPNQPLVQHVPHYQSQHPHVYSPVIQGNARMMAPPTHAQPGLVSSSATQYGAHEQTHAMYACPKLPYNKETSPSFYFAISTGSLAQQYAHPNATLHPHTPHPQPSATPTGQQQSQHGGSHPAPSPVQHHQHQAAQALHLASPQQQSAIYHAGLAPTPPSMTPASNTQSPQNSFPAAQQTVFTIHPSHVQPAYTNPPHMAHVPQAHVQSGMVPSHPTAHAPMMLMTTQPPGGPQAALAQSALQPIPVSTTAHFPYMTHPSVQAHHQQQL
Type: functional
With `Cc1ccc(NC(=O)CNc2ccccc2CN(C)C2CCCCC2)cc1` the Potency was “inactive”.
With `COc1ccc(Cc2c(-c3ccc(OC)c(OC)c3)nc3c(C)cc(Br)cn23)c(C)c1` the Potency was 20 µM (active).
In the case of `N#Cc1cc2c(nc1SCC(=O)Nc1nccs1)CCCCC2`, the Potency is reported as “inactive”.
`O=C(Nc1ccc(Cl)cc1)Nc1cccc2nsnc12` was tested, and the Potency was “inactive”.
For `COc1cc2nc(N(CCCN(C)C)C(=O)c3ccc(C(=O)c4ccccc4)cc3)sc2cc1OC`, the Potency was 44.7 µM (active).
With `O=C(NCCNc1ccc([N+](=O)[O-])cc1)c1cccc(Br)c1` the Potency was “inactive”.
For `COCCCn1c(C(=O)N2CC(C)OC(C)C2)cc2c(=O)n3ccccc3nc21` (stereo unspecified), the Potency was “inactive”.
In the case of `CNc1snc(C)c1C(=O)OCC(=O)N(C)c1ccccc1`, the Potency is reported as “inactive”.
With `COc1cc2c(C#CCCO)c(-c3ccc(C#N)cc3)oc(=O)c2cc1OC` the Potency was “inactive”.
In the case of `COc1ccc(C(=O)NCCOc2ccccc2Cl)c(OC)c1OC`, the Potency is reported as “inactive”.
With `Cc1ccccc1N(CC(=O)NC(C)(C)C)C(=O)CCC(=O)Nc1nccs1` the Potency was “inactive”.
In the case of `CC(C)C[C@H](NC(=O)c1[nH]cnc1C(=O)N[C@@H](C)c1ccccc1)C(=O)OCc1ccccc1`, the Potency is reported as 35.5 µM (active).
`Cc1ccc(-c2nc(CS(=O)(=O)CC(=O)NCc3ccc4c(c3)OCO4)c(C)o2)cc1` was tested, and the Potency was “inactive”.
`CC(C)(C)c1ccc2c(c1)N(CC(=O)N1CCCC1)C(=O)CO2` was tested, and the Potency was “inactive”.
For `Cc1cc(C)nc(Sc2ncnc(N)c2[N+](=O)[O-])n1`, the Potency was 16.8 µM (active).
`Cc1ccc(C(=O)NCc2ccc3c(c2)OCO3)cc1N1CCCC1=O` was tested, and the Potency was “inactive”.
`COc1ccc(N2C(=O)CC(Sc3nnc(-c4ccccc4F)n3C)C2=O)cc1` (stereo unspecified) was tested, and the Potency was 39.8 µM (active).
In the case of `COc1cccc(/C=C/c2nc(C#N)c(NC3CCCCC3)o2)c1`, the Potency is reported as “inactive”.
With `Cc1c(S(=O)(=O)N2CCN(c3cccc(C(F)(F)F)c3)CC2)c(=O)n(C)c(=O)n1C` the Potency was “inactive”.
`CC(C)N(C(=O)[C@H]1CC(CC(=O)NCc2cccc(C(F)(F)F)c2)C(=O)N2CCc3c([nH]c4ccccc34)[C@]12C)C(C)C` (stereo partly specified) was tested, and the Potency was 39.8 µM (active).
In the case of `CCOC(=O)C(CC)Sc1ccc2nnc(-c3cccnc3)n2n1` (stereo unspecified), the Potency is reported as “inactive”.
For `COC1(OC)C(/C=C/c2ccc(Cl)cc2)C(C#N)(C#N)C1(OC)OC` (stereo unspecified), the Potency was 31.6 µM (active).
With `CCC1CCCCN1Cc1nc2c(c(=O)n(C)c(=O)n2C)n1CCCc1ccccc1` (stereo unspecified) the Potency was “inactive”.
With `CN(c1ccccc1)c1ccc(/C=C/[N+](=O)[O-])cc1` the Potency was 25.1 µM (active).
`CCc1csc(CCNC(=O)C2CCC(=O)N(Cc3ccccc3F)C2)n1` (stereo unspecified) was tested, and the Potency was “inactive”.
`CCOC(=O)c1c(NC(=O)C2=C(C)N=C(S)NC2c2ccc(C)cc2)sc(C)c1C` (stereo unspecified) was tested, and the Potency was “inactive”.
`ClCc1nnc(-c2cc3c(s2)CCCC3)o1` was tested, and the Potency was 39.8 µM (active).
With `COc1ccccc1[C@H]1C(c2ccccc2)=NN(c2ccccc2)[C@@H]1CO` the Potency was “inactive”.
With `CC(=O)Nc1ccc(NC(=O)C(C)OC(=O)/C=C/c2cccs2)cc1` (stereo unspecified) the Potency was “inactive”.
In the case of `Brc1ccc(COc2ncnc3ccccc23)cc1`, the Potency is reported as “inactive”.
In the case of `Cc1ccc(-n2cc(CNCCCn3cccn3)c(-c3cccc(C)c3)n2)cc1`, the Potency is reported as 20 µM (active).
For `COc1ccccc1/C=C/C(=O)OCC(=O)NCc1ccc2c(c1)OCO2`, the Potency was “inactive”.
`CCOc1ccc(CN2CCCC(N3CCN(c4ccc(OC)cc4)CC3)C2)cc1` (stereo unspecified) was tested, and the Potency was “inactive”.
In the case of `CN1CCN(C(=O)c2cc3nc(-c4ccco4)cc(C(F)(F)F)n3n2)CC1`, the Potency is reported as “inactive”.
For `CC1=CC(=O)C=C(C)C1=NOC(=O)/C=C\c1ccccc1`, the Potency was “inactive”.
`CCCCC1CCC(C(=O)OC(C)C(=O)Nc2ccc(NC(C)=O)cc2)CC1` (stereo unspecified) was tested, and the Potency was “inactive”.
`O=C(/C=C/c1ccc(S(=O)(=O)N2CCOCC2)cc1)NCCCn1ccnc1` was tested, and the Potency was “inactive”.
In the case of `COc1ccc(OC)c2sc(N(CCCN(C)C)C(=O)CCS(=O)(=O)c3ccccc3)nc12`, the Potency is reported as 25.1 µM (active).
For `CC(C)CC1C(=O)N(Cc2cn(CCC3OCCO3)nn2)CCS(=O)(=O)N1Cc1ccc(-c2ccc(Cl)c(Cl)c2)cc1` (stereo unspecified), the Potency was 39.8 µM (active).
With `COc1ccc(Nc2ncc(F)c(N3CCOCC3)n2)cc1` the Potency was “inactive”.
With `CCCn1c(/C=C/c2cc[n+](C)cc2)nc2ccccc21` the Potency was “inactive”.
For `Cn1c(Cl)cnc1C1CC(=O)c2cc(Cl)ccc2O1` (stereo unspecified), the Potency was 39.8 µM (active).
For `CN1C(=O)c2cccc3c(S(=O)(=O)N(C)C)ccc1c23`, the Potency was “inactive”.
`N=c1n(Cc2ccc(Cl)cc2)c2ccccc2n1CC(O)COc1ccccc1` (stereo unspecified) was tested, and the Potency was 35.5 µM (active).
In the case of `CC(=O)c1ccc(OCC(=O)OC(C)C(=O)NC2CCCCC2)cc1` (stereo unspecified), the Potency is reported as “inactive”.
With `Cc1ccc(OCCNC(=O)c2ccccc2F)cc1` the Potency was “inactive”.
In the case of `CC1=NN2C(=N)/C(=C\c3cc(C)n(-c4cccc(C)c4)c3C)C(=O)N=C2S1`, the Potency is reported as “inactive”.
`O=c1nc2n(-c3ccccc3F)c3ccccc3cc-2c(=O)[nH]1` was tested, and the Potency was “inactive”.
`N=c1oc2ccccc2cc1-c1nc(-c2ccccc2)cs1` was tested, and the Potency was “inactive”.
With `CCn1cc(C(=O)OCC(=O)Nc2ccc(C)c(Cl)c2)c(=O)c2ccc(C)nc21` the Potency was “inactive”.
`O=C(Nc1cccc(C(F)(F)F)c1)C1CC(=O)N(Cc2ccco2)C1` (stereo unspecified) was tested, and the Potency was “inactive”.
`C/C(Cl)=C\Cn1c(O)c(/N=N/C(=N)S)c2ccccc21` was tested, and the Potency was 29.9 µM (active).
With `O=C(Cn1cc(C(F)(F)F)ccc1=O)NCc1ccc(F)cc1` the Potency was “inactive”.
In the case of `O=c1cc(CN2CCOCC2)c2cc(Cl)c(O)cc2o1`, the Potency is reported as “inactive”.
In the case of `N=c1n(CC(=O)c2ccc(Br)cc2)c2ccccc2n1Cc1ccccc1`, the Potency is reported as 31.6 µM (active).
With `COc1ccccc1NC(=O)c1sc2nc(C)c(C(=O)Nc3ccc(C)cc3C)c(-c3cccs3)c2c1N` the Potency was “inactive”.
In the case of `O=c1cc(CN2CCN(Cc3ccccc3)CC2)c2ccc(O)c(O)c2o1`, the Potency is reported as “inactive”.
In the case of `O=C(NNc1ccccc1Br)C(O)(c1cccc(C(F)(F)F)c1)c1cccc(C(F)(F)F)c1`, the Potency is reported as 20 µM (active).
With `Clc1ccc(-n2nnnc2Sc2ncnc3sccc23)cc1` the Potency was 20 µM (active).
For `CCCCN(CCCC)CC(O)Cn1cc(/C=C/C(=O)c2ccccc2)c2ccccc21` (stereo unspecified), the Potency was “inactive”.
For `COc1cccc2c1c(NC(=O)c1cc(C)on1)nn2C`, the Potency was “inactive”.
For `CC(C)=CCN1CCN(Cc2cccc3nonc23)CC1CCO` (stereo unspecified), the Potency was “inactive”.
For `Cc1ccc(N2C(=O)CC(Sc3nc4ccccc4o3)C2=O)cc1Cl` (stereo unspecified), the Potency was 39.8 µM (active).
In the case of `CC1(C)C([N+](=O)[O-])C(c2ccc(F)cc2)NC(c2ccc(F)cc2)C1[N+](=O)[O-]` (stereo unspecified), the Potency is reported as “inactive”.
`Cc1cccc(CS(=O)(=O)c2ncc(Cl)c(C(=O)NCc3ccccc3)n2)c1` was tested, and the Potency was 31.6 µM (active).
For `Cc1cccc(NC(=O)CNC(=O)Cn2ncc(Cl)c(Cl)c2=O)c1C`, the Potency was 21.2 µM (active).
With `Cc1ccc2oc(C(=O)NCC(c3ccc(Cl)cc3)N3CCOCC3)c(C)c2c1` (stereo unspecified) the Potency was 39.8 µM (active).
With `CCN(CC)c1ccc(/C=C(\C#N)c2ccccn2)cc1` the Potency was “inactive”.
`CC(C)c1ccc(NC(=O)Nc2nc(C(N)c3ccccc3)cs2)cc1` (stereo unspecified) was tested, and the Potency was 28.2 µM (active).
`Cc1ccccc1NS(=O)(=O)c1nnc(NC(=O)c2ccccc2C)s1` was tested, and the Potency was “inactive”.
With `COc1ccc(Cl)cc1C(=O)NNC(=O)c1[nH]nc2ccccc12` the Potency was “inactive”.
With `O=S(=O)(c1ccc2ccccc2c1)N1CCc2ccccc21` the Potency was “inactive”.
With `CC(C)Cn1nc(NC(=O)c2cccc(Cl)c2)c2cc3ccccc3nc21` the Potency was “inactive”.
In the case of `CCCN(CC(=O)Nc1ccc(F)c(F)c1F)C(=O)Cc1ccc(OC)c(S(=O)(=O)N2CCOCC2)c1`, the Potency is reported as “inactive”.
`NC(=O)c1ccsc1NC(=O)Cc1ccc([N+](=O)[O-])cc1` was tested, and the Potency was “inactive”.
For `COc1cc2c(cc1NC(=O)COC(=O)/C=C/c1ccccc1)oc1ccccc12`, the Potency was 17.8 µM (active).
With `OCC1(CCc2ccccc2)CCN(Cc2cccn2-c2cccnc2)CC1` the Potency was “inactive”.
In the case of `O=C(O)CC/C(=N/NC(=O)CNC(=O)Cc1ccccc1)c1ccccc1`, the Potency is reported as “inactive”.
For `O=C(O)c1cc(/C=C/c2ccc(N3CCOCC3)cc2)nc2ccccc12`, the Potency was “inactive”.
`O=C(Nc1cc(S(=O)(=O)N2CCCC2)ccc1Cl)c1ccncc1` was tested, and the Potency was “inactive”.
In the case of `CCOC(=O)C(C)(C)N(Cc1cccc(C)c1)S(=O)(=O)c1ccc(Cl)c([N+](=O)[O-])c1`, the Potency is reported as 39.8 µM (active).
`COc1ccc2nc(N3CCC(O)CC3)c(C#N)cc2c1` was tested, and the Potency was “inactive”.
With `O=C(NNC(=O)c1csc(-c2cccs2)n1)c1ccc(Cl)cc1` the Potency was 22.4 µM (active).
With `Cc1ccc(CC2(C)C(=O)Nc3ccc(OC(F)(F)F)cc32)cc1` (stereo unspecified) the Potency was 39.8 µM (active).
In the case of `COc1ccccc1C1c2[nH]c3ccccc3c2CCN1Cc1cnc(C)s1` (stereo unspecified), the Potency is reported as “inactive”.
In the case of `Cc1ccc(C(=O)Nc2nc3n(n2)C(c2ccccc2)C=C(c2ccccc2)N3)cc1` (stereo unspecified), the Potency is reported as “inactive”.
In the case of `CCOc1ccc(-c2c(=O)n(OCc3nc4ccccc4[nH]3)c3ccccc3[n+]2[O-])cc1`, the Potency is reported as “inactive”.
With `Cc1ccc(OCC(=O)Nc2ccc(S(=O)(=O)NC3=NCCCCC3)cc2)cc1` the Potency was “inactive”.
In the case of `CCCCN(C(=O)c1ccc2ccccc2c1)c1c(N)n(CCCC)c(=O)[nH]c1=O`, the Potency is reported as “inactive”.
In the case of `Cc1ccc(CSc2nc(-c3ccccc3C)nc3c2Cc2c(CO)cnc(C)c2O3)cc1`, the Potency is reported as 28.2 µM (active).
With `COc1ccccc1C1CN(c2ccc(F)cc2F)N=C1c1cccs1` (stereo unspecified) the Potency was “inactive”.
`CCOC(=O)c1cc2c(=O)n3ccccc3nc2n(Cc2ccco2)/c1=N/C(=O)c1ccccc1OCC` was tested, and the Potency was “inactive”.
With `COc1ccc(-c2nn(-c3ccccc3)cc2/C=N/N=C(N)N)cc1OC` the Potency was 39.8 µM (active).
`Cc1ccc(C)c(N(C(=O)c2snc(C(N)=O)c2N)C(C(=O)NCC2CCCO2)c2ccc(C)o2)c1` (stereo unspecified) was tested, and the Potency was “inactive”.
In the case of `CCCCCCN1C[C@H](n2cc(-c3ccc(F)cc3)nn2)[C@@H](O)C[C@@H]1c1ccc(C)cc1`, the Potency is reported as 39.8 µM (active).
`CCc1nc(Nc2cccc(OC)c2)c2oc3ccccc3c2n1` was tested, and the Potency was “inactive”.
`C=CCOc1ccc(C2C(C(=O)c3ccco3)=C(O)C(=O)N2c2nnc(C)s2)cc1` (stereo unspecified) was tested, and the Potency was “inactive”.
In the case of `CCC/C=C/c1ccc(CN2C(CC(C)C)C(=O)N(Cc3cn(CCC4OCCCO4)nn3)CCS2(=O)=O)cc1` (stereo unspecified), the Potency is reported as 39.8 µM (active).
`N#Cc1ccc(C(=O)OCC(=O)Nc2cccnc2Cl)cc1` was tested, and the Potency was “inactive”.
In the case of `COc1cc(Br)c(/C=C/c2ccc3cccc(O)c3n2)cc1OC`, the Potency is reported as 25.1 µM (active).
In the case of `COc1ccccc1CNc1nc(NCC2CC2)nc2ccsc12`, the Potency is reported as 15.8 µM (active).

Reference: ChEMBL document CHEMBL1201862, “PubChem BioAssay data set” (2004)
